# Assay results reported in article PMC4552634, “A New Set of Chemical Starting Points with Plasmodium falciparum Transmission-Blocking Potential for Antimalarial Drug Discovery” (PLoS ONE, 2015).
# In all, about 13,000 compounds went through this assay and about 3,200 (25%) showed an effect of 50% or more. The list shows a part of the results.
# System: P. falciparum stage V gametocytes
# Parameters: BacTiter-Glo ATP luminescence viability of purified stage V gametocytes in 384-well plates, per cent inhibition versus DMSO
# Conditions: 48 h, 5 µM; inhibitor
row,Compound,% Inhibition [%]
1,Nc1nc(N)c2c(Cl)c(N3CCOCC3)ccc2n1 [TCMDC-137868],-6.497
2,COc1ccc(C#Cc2ccc(-c3c(C)[nH]c(C)c(Cl)c3=O)cc2)cc1 [TCMDC-135655],67.24
3,COc1cccc(CNC(=O)c2cccc(-c3ccc(CN4CCC(N5CCCC5)CC4)cc3)n2)c1 [TCMDC-134416],30.7
4,O=C(NCC1CCN(Cc2ccc(F)cc2)C1)c1cc(-c2cccc(C(F)(F)F)c2)cs1 (stereo not drawn) [TCMDC-134481],39.58
5,N#Cc1ccc(-c2ccc(OCC(O)CN3CCCN(C(=O)C(c4ccc5c(c4)OCO5)N4CCN(C/C=C/c5ccccc5)CC4)CC3)cc2)cc1 (stereo not shown) [TCMDC-141496],18.87
6,COc1ccccc1CNC(=O)c1ccc(N2CCN(c3ccncc3)CC2)cn1 [TCMDC-135158],60.69
7,CCOc1cc(O)c(-c2nc(N)ncc2-c2ccc3c(c2)OCCO3)cc1CC [TCMDC-125234],11.3
8,CCCCCN1CCCN(Cc2cccc(NC(=O)c3ccc(-c4ccccc4)cc3)c2)CC1 [TCMDC-141845],-85.57
9,COc1ccc(-c2nc3c(NCc4ccccc4)nccc3[nH]2)c(OC)c1 [TCMDC-137551],-15.03
10,O=C(Nc1ccccc1)Nc1cccc(-c2cccc(-c3nc4ccc(F)cc4[nH]3)c2)c1 [TCMDC-133154],-14.02
11,CN(N=Cc1ccccc1)C(N)=NCCCC#Cc1cccc(CN2CCCC2)c1 [TCMDC-136886],99.7
12,COc1cccc(-c2cc(C(=O)NC3CCC(N4CCC(c5ccccc5C)CC4)CC3)[nH]n2)c1 (stereo not drawn) [TCMDC-133532],73.16
13,CC(C)COc1ccc(Cl)cc1Cc1ccc(-c2nc3ccc(Cl)cc3[nH]2)o1 [TCMDC-136546],-3.56
14,N=C1c2ccccc2CN1CC(=O)c1ccc(Cl)c(Cl)c1 [TCMDC-123783],-26.95
15,COCC(=O)N(Cc1ccccc1-c1cccc(CNCCc2ccccc2)c1)C1CCN(Cc2ccccc2)CC1 [TCMDC-140533],103.5
16,COc1ccc(C2N=C(N)N=C(N)N2OCc2ccccc2)cc1OC (stereo not shown) [TCMDC-131345],5.736
17,CC(=O)N(C)C1CCN(Cc2ccc(-c3ccc(-c4nc5ccc(F)cc5[nH]4)s3)cc2)C1 (stereo not drawn) [TCMDC-133895],-2.042
18,Cc1nc(-c2cccc(Nc3nccc(NCC(O)c4ccc(C(F)(F)F)cc4)n3)c2)cs1 (stereo not drawn) [TCMDC-136591],22.87
19,CN1CCC(NCc2cccc(-c3ccc(S(=O)(=O)NCc4ccccc4)cc3)c2)CC1 [TCMDC-132213],49.72
20,Clc1ccc(OC2CCC(Cn3ccnc3)(c3ccc(Cl)cc3Cl)CC2)c(Cl)c1 (stereo not shown) [TCMDC-132089],67.21

row,Compound,% Inhibition [%]
1,Cc1ccoc1C(=O)Nc1ccc(-c2cccc(-c3nc4c(C)cccc4[nH]3)c2)cc1 [TCMDC-136837],-21.37
2,CCCOC(=O)C1=C(C)NC2=C(C(=O)CC(c3ccc(OC)c(OC)c3)C2)C1c1cccc(O)c1 (stereo not shown) [TCMDC-125632],53.3
3,CS(=O)(=O)CCNCc1cccc(-c2cc3c(Nc4ccc(OCc5cccc(F)c5)c(Cl)c4)ncnc3s2)c1 [TCMDC-134654],-64.99
4,Cc1ccc(C(C#N)c2ccc3c(C(F)(F)F)cc(C(F)(F)F)nc3n2)cc1 (stereo not drawn) [TCMDC-123762],-33.32
5,O=C(Nc1cccc(CN2CCCN(Cc3ncc[nH]3)CC2)c1)c1ccc(Cl)c(Cl)c1 [TCMDC-141833],-19.06
6,O=c1cc(NCCCNC2CCOc3c(Cl)cccc32)[nH]c2ccccc12 (stereo not shown) [TCMDC-139551],-16.88
7,COc1ccc(NC(=O)[C@H](CC(C)C)Nc2cc(C)nc(NCc3cccc(C)c3)n2)cc1 [TCMDC-134891],-4.805
8,CCN(CC)CCCNc1c2ccccc2nc2ccccc12.Cl [TCMDC-125517],76.48
9,CCc1nc2nc(C)cc(Nc3ccc4c(c3)OCCO4)n2n1 [TCMDC-125299],-0.3909
10,Nc1nc(N)c2c(ccc3c2ccn3Cc2ccc3c(c2)OCO3)n1 [TCMDC-137808],102.2
11,CCC1=C(C[C@H]2NCCc3cc(OC)c(OC)cc32)C[C@H]2c3cc(OC)c(OC)cc3CCN2C1 [TCMDC-131825],95.62
12,CC(O)C1CCCCN1C(=O)c1cccc(-c2cccc(-c3nc4cc(F)ccc4[nH]3)c2)c1 (stereo not drawn) [TCMDC-132339],25.33
13,O=C(Nc1ccc2c(c1)CCN2C1CCN(Cc2cccc(C(F)(F)F)c2)C1)c1ccco1 (stereo not shown) [TCMDC-135065],-42.49
14,N#Cc1ccc(NC(=NCc2ccc(Cl)cc2Cl)Nc2cccc(Cl)c2Cl)c(O)c1 [TCMDC-140224],-0.417
15,Cc1cnc(CNCc2ccc(S(=O)(=O)Nc3ccc(Oc4cccc(Cl)c4)cc3)cc2)cn1 [TCMDC-136202],-12.09
16,O=S(=O)(NCCN1CCCC1)c1ccc(-c2ccccc2CNC2Cc3ccccc3C2)cc1 [TCMDC-132210],61.07
17,CN(C(=O)c1nn(-c2ccccn2)c2nccc(-c3cccs3)c12)C1CCCCC1 [TCMDC-124797],11.83
18,C[C@@H](CC1CCCCC1)OC(=O)N(C)[C@@H]1CCN(C#N)C1 [TCMDC-138502],39.73
19,O=C(Cc1cccc(OCCCN(Cc2cccc(C(F)(F)F)c2Cl)CC(c2ccccc2)c2ccccc2)c1)NCc1ccco1 [TCMDC-141563],90.42
20,NC(=O)CNC(=O)CCCN=C(N)N [TCMDC-131667],20.86
